SMN2 splice enh: qHTS Assay for Enhancers of SMN2 Splice Variant Expression. HEK293 SMN2-luciferase splicing reporter, luminescence, 30-36 h. Potency, µM (series often up to 46.1 µM), without a hit: top-dose activity change, positive = activation, most hits filed as activators. 210,000 tested, 2.8% active; note: % of control where 0% means no effect; nearly all actives have a fitted effect of over 55% in size
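qHTS luciferase splicing reporter: luminescence rises when SMN2 exon 7 is included in transfected HEK293 cells. Compound exposure lasted 30-36 h at 37C, with 4.5 mM final sodium butyrate as control, followed by a ONE-Glo read.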
NPC1 prom act: qHTS Assay for NPC1 Promoter Activators; 320,000 tested, 2.4% active; AID 485313, 2010; Potency, µM (top dose mostly 9.22 µM), inactives show at the top dose activation, most hits filed as activators; Huh7 NPC1 promoter luciferase reporter, 24 h; note: % of control where 0% means no effect; nearly all actives have a fitted effect of over 60% in size
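In 1536-well qHTS, Huh7 cells harboring an NPC1 promoter–luciferase construct received compound for 24 h; activation was quantified by luminescence following luciferase reagent addition.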
KinaseGlo FLuc: Counterscreen for Luciferase (Kinase-Glo TM) Inhibition; Kinase-Glo luciferase, ATP luminescence, 8 min; Potency, µM (titrated, usually from 38.3 µM), without a hit: at the top dose activity change, negative = inhibition, hits mostly inhibitors; 200,000 tested, 0.28% active; AID 1379, 2008; note: % is set by controls: 0 for no effect and ±100 for the full control effect; nearly all actives have a fitted effect of over 60% in size
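Inhibition of Kinase-Glo luciferase light generation was assessed at 10 uM ATP in pH 7.2 imidazole buffer, with luminescence measured after eight minutes at ambient temperature.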
FLuc modulator: qHTS profiling assay for firefly luciferase inhibitor/activator using purifed enzyme and Km concentrations of substrates (counterscreen for miR-21 project) | 360,000 tested, 6.9% active | Potency, µM (highest dose often 57.5 µM), for the others: top-dose activity change, negative = inhibition, hits mostly inhibitors | Luciferin 4-monooxygenase (Photinus pyralis), P08659 | purified FLuc, Km substrates, luminescence inhibition;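 note: plate controls were vehicle for no effect and reference inhibitor for full effect; nearly all actives have a fitted effect of over 55% in size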
Target sequence (P08659 whole entry, looked up): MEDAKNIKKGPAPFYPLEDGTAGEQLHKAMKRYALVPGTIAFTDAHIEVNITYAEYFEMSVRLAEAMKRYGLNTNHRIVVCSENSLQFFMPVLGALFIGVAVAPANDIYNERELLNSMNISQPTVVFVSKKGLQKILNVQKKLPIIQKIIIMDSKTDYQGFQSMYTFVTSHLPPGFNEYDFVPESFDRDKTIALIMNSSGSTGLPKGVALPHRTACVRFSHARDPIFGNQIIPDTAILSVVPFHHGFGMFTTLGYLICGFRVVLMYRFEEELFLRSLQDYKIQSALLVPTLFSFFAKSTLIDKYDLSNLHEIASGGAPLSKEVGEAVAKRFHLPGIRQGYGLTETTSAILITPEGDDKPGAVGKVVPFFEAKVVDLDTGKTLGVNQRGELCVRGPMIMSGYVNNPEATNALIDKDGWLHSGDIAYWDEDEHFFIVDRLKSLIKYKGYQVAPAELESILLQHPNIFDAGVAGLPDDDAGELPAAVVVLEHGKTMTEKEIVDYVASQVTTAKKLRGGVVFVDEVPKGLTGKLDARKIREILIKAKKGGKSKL
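Biochemical qHTS of compounds, final roughly 60 µM downward over six points, against 10 nM purified firefly luciferase using Km concentrations of substrates (10 uM D-luciferin, 10 uM ATP) in Tris acetate pH 7.5 buffer; luminescence output.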
ELG1 genotoxic: qHTS screen for small molecules that induce genotoxicity in human embryonic kidney (HEK293T) cells expressing luciferase-tagged ELG1 | HEK293T ELG1-luciferase reporter, luminescence, 16 h | Potency, µM (highest dose often 46 µM), for the others: at the highest dose activity change, positive = activation, usual class: activators | AID 504466, 2011 | 330,000 tested, 1.3% active; note: % of control where 0% means no effect; nearly all actives have a fitted effect of over 60% in size
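After overnight (16 hr) compound treatment at 37 °C, ELG1-luciferase HEK293T cells were lysed with ONE-Glo; luminescence quantified 30 min later at room temperature.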
Rab9 prom act: qHTS Assay for Rab9 Promoter Activators; AID 485297, 2010; 320,000 tested, 2.8% active; Huh7 Rab9 promoter-luciferase reporter, luminescence, 24 h; Potency, µM (series often up to 9.22 µM), without a hit: at the top dose activation, negative = inhibition, most hits filed as activators; note: % of control where 0% means no effect; nearly all actives have a fitted effect of over 60% in size
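Stable Rab9-luc Huh7, 1500 cells/well, 2 h settle; cmpd in DMSO, 24 h, 37 °C/5% CO2; luciferase reagent 10 min RT; luminescence.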
Numbers without * were called inactive; ? = inconclusive; . = no result shown; [ ] = another dose, or the depositor's remark. A selection: hits, their analogues and other compounds. The true share with any hit is near 7.5%. Calls come from the whole dose curve; as a rule, active = well fitted curve in the direction sought with a large enough effect; inconclusive = small, poorly fitted or top-dose-only effect, or another doubt; inactive = no such curve, though single readings can be large; an effect the other way counts as inactive or inconclusive. Potency is the fitted concentration of half-maximal effect.

SMILES	SMN2 splice enh	NPC1 prom act	KinaseGlo FLuc	FLuc modulator	ELG1 genotoxic	Rab9 prom act
Brc1ccc(C2Nc3cccc4cccc(c34)N2)s1	14.3%[1.84 µM]	19.6%	-6.4%	?	-0.3%	?
COc1ccc(S(=O)(=O)N2CCN(C(=O)CCSc3ccccc3)CC2)cc1	.	0.4%	.	2.2%	-3.4%	-1.1%
COCCn1c(C)cc(C2=NNC(=NC(C)(C)C)SC2)c1C	-26.9%	?	-1.1%	?	?	?
O=C(Nc1cccc(NC(=O)c2cccc(F)c2)n1)c1cccc(F)c1	.	-2.7%	.	19µM*	-1.1%	0.3%
O=C1NC(=S)N/C1=C/c1ccc2ccccc2c1	.	13.8%	.	-17.5%	6.5%	29.0%
CC1CCc2nc(NC(=O)C3CCCO3)sc2C1 (stereo unspecified)	2µM*	0.501µM*	-1.9%	2.13µM*	1.16µM*	0.501µM*
Cc1ccccc1NC(=O)CCn1nc(-c2ccccc2)c2ccccc2c1=O	.	.	.	-1.1%	.	.
CSC(=S)N/N=C(\C)c1ccccc1	-5.3%	1.2%	-0.4%	21.3µM*	?	12.4%
CCSc1cc(C)nc2c(-c3ccccc3)cnn12	.	-5.7%	.	3.01µM*	9.2µM*	-4.4%
O=C(/C=C/c1ccco1)NC(=S)Nc1ccccc1	.	28.5%	.	26.9µM*	10.3%	?
COc1ccc(C)cc1Nc1n[n+](-c2ccccc2)c(-c2ccc(N(C)C)cc2)s1	.	-21.4%	.	0.5%	-3.6%	-7.2%
Cc1ccc2nc(C(O)C(O)c3nc4ccc(C)cc4[nH]3)[nH]c2c1 (stereo unspecified)	-7.9%	8.1%	-8.0%	10.7µM*	?	18.9%
COc1ccccc1NC(=O)c1cc2ccccc2o/c1=N\O	-7.9%	28.8%	-3.4%	?	15.5%	3.98µM*
Cc1ccc(NC(=O)C2CCCN2C(=O)OCc2ccccc2)cc1F (stereo unspecified)	.	2.4%	.	1.1%	0.4%	0.9%
O=C(O)c1cc(N/N=C/c2ccncc2)ccc1Cl	.	17.7%	.	9.53µM*	-0.2%	19.6%
COC(=O)c1nc(NC(=S)NC(=O)c2cccs2)sc1C	.	?	.	10.7µM*	?	?
NC(=S)N/N=C/c1c(O)ccc2ccccc12	.	8.7%	.	-4.4%	-11.8%	-15.1%
COc1ccc(S(=O)(=O)n2ccc(-c3ccc(OCCN(C)c4ccccn4)cc3)n2)cc1	-35.6%	-12.6%	-2.5%	0.8%	-9.7%	-14.6%
Cc1ccccc1-c1nnn(Cc2ccc(F)cc2Cl)n1	.	15.9%	.	16.9µM*	8.8%	-1.3%[1.84 µM]
Cc1c(NC(=O)C(C)OC(=O)/C=C/c2ccc3c(c2)OCO3)c(=O)n(-c2ccccc2)n1C (stereo unspecified)	6.9%	0.1%	-2.4%	15.1µM*	7.7%	6.6%
N/C(=N\OC(=O)CCC1CCCCC1)c1cccc([N+](=O)[O-])c1	-2.5%	9.4%	-1.1%	10.7µM*	2.3%	8.7%
O=C(NCC1CCCO1)C(=O)N/N=C/c1c(F)cccc1Cl (stereo unspecified)	.	-0.6%	.	-0.2%	-2.1%	1.4%
Cc1ccc(S(=O)(=O)Nc2ccc(NC(=O)/C=C/C(=O)O)cc2)cc1	5.9%	-2.6%	-1.3%	-2.2%	-1.0%	-5.9%
COc1ccc(OC)c(-c2cc(C(=O)N3CCOCC3)no2)c1	.	0.5%	.	-3.7%	0.0%	-3.6%
CN(C(=O)Nc1ccc(C(C)(C)C)cc1)C1CCCCC1	.	18.4%	.	-0.7%	5.0%	?
SMILES	SMN2 splice enh	NPC1 prom act	KinaseGlo FLuc	FLuc modulator	ELG1 genotoxic	Rab9 prom act
CC(=O)c1cccc(N2C(=O)CN(S(C)(=O)=O)CC2(C)C(=O)NC2CCCC2)c1 (stereo unspecified)	.	.	.	-0.2%	.	.
Cc1cc2nc(C3CCCN(C(=S)Nc4ccccc4C)C3)[nH]c2cc1C (stereo unspecified)	5.6%	-2.3%	0.4%	3.38µM*	0.9%	-0.5%
O=C(Nc1cccc(Cl)c1)c1cc(N=Nc2ccc([N+](=O)[O-])cc2Cl)ccc1O	.	1.5%	.	12µM*	-16.0%	-15.5%
Cc1ccc(C(=O)NCCN2CCOCC2)cc1	0.3%	-1.8%	1.2%	-9.5%	6.4%	4.8%
CCC(=O)Nc1ccc(-c2csc(NNC(C)=O)n2)cc1	-9.6%	-4.5%	2.9%	-7.2%	-0.3%	-3.1%
CCCc1nn(C)c(C(=O)Nc2ccc(CC)cc2)c1Cl	5.4%	0.7%	-2.7%	?	1.5%	0.6%
CONC(=O)C1CCN(C(=O)OCc2ccccc2)CC1	7.94µM*	?	2.8%	-16.1%	4.6%	?
CC1CCN(c2ccc(NC(=O)c3ccc([N+](=O)[O-])o3)cc2)CC1	.	?	.	1.07µM*	3.66µM*	2µM*
Cc1ccc(CNc2ccc3c(c2)nc(C)n3C)cc1	.	0.562µM*	.	4.26µM*	2.06µM*	0.631µM*
Cc1ccc(C)c(NC(=O)CSc2nnc3[nH]c(=O)cc(-c4ccccc4)n23)c1	.	.	.	0.953µM*	.	.
CCCCC(=O)NCCc1c(Cc2ccccc2)[nH]c2ccccc12	-24.3%	.	1.4%	.	.	.
CC(=O)c1ccc(NC(=O)c2cc(Cl)sc2Cl)cc1	12.6µM*	2.82µM*	-1.5%	15.1µM*	?	2.24µM*
Cc1ccc(NC(=O)NC2CCCCCCC2)cc1C	.	3.98µM*	.	7.57µM*	?	3.55µM*
COc1cccc(-c2cc(C(=O)O)no2)c1	-2.1%	-1.1%	15.6%	?	-2.2%	-2.3%
Cn1c(=O)c(=O)n(C)c2cc(S(=O)(=O)N3CC(=O)N(CCc4ccccc4)C(=O)C3)ccc21	.	-0.9%	.	-0.1%	2.6%	-3.1%
CCC(=O)Nc1ccccc1C(=O)OCC(=O)c1ccc2ccccc2c1	-10.7%	10.1%	-3.9%	15.1µM*	-4.7%	15.1%
CCc1ccc2oc(C(=O)Nc3nonc3CC)c(C)c2c1	10.9%	?	.	?	?	3.55µM*
COc1ccc(N/C=C2\CCc3ccccc3C2=O)cc1	.	0.251µM*	11.2µM*	0.0536µM*	?	0.1µM*
Cc1cccnc1NC(=O)c1ccc2c(c1)NC(=O)C(C)S2 (stereo unspecified)	.	8.9%	.	16.9µM*	?	1.6%
O=C(O)c1cccc(NC(=S)N/N=C/c2ccccn2)c1	0.891µM*	0.282µM*	-4.5%	0.379µM*	?	0.316µM*
CCCC(=O)Nc1cccc(-c2nc3ccccc3c(=O)o2)c1	.	1.1%	-15.2%	1.35µM*	-4.1%	17.1%

Bioassay records (PubChem)
